A selection: hits, their analogues and other compounds. The true share with any hit is near 2.4%.
CHT block: inhibits the human high affinity choline transporter; hit rate 0.86% among 310,000; CHT-expressing cells, membrane potential dye, choline response; stronger effect = lower value; AID 488975; B-score at 10 µM; Q9GZV3;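 active = B-score over 3 SD under the library average, and starting fluorescence ratio not unusually high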;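 note: choline stimulus applied at its EC90 after an EC20 pre-addition; B-score computed on integrated fluorescence ratio after choline addition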
Target sequence (Q9GZV3 whole entry, looked up): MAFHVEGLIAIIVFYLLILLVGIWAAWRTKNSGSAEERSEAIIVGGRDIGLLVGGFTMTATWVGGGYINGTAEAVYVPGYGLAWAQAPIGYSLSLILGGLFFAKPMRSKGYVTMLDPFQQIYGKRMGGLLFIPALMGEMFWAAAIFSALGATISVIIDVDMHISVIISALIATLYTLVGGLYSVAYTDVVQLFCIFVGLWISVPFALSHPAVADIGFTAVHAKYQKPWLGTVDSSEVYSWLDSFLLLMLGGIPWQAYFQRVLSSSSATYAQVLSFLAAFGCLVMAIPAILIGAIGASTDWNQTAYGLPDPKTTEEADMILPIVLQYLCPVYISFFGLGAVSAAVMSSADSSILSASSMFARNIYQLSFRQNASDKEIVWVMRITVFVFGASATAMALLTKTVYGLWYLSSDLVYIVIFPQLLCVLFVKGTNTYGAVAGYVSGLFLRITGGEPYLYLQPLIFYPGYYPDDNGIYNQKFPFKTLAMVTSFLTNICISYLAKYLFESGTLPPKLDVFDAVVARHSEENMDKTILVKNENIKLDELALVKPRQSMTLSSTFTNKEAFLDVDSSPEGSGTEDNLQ
TMEM16A inh: mouse TMEM16A channel inhibition, primary screen. Q8BHY3. HEK293 TMEM16A/YFP iodide influx fluorescence, ionomycin. normalized B-score (activity score, 25-100; higher = stronger inhibition) at 10 µM. hit rate 1.2% among 310,000. AID 588511;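 active = ratio plate-corrected score three or more library SD toward inhibition, starting fluorescence score within five deviations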;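 note: score derived from kinetic fluorescence span divided by baseline fluorescence per well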
CHT PAM: allosterically activates the human high affinity choline transporter; CHT-expressing cells, membrane potential dye, choline EC20; stronger effect = higher value; LV-AA mutant CHT in HEK293 cells; AID 488977; hit rate 0.49% among 310,000; B-score at 10 µM; Q9GZV3;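 active = initial fluorescence not abnormally high and integrated response B-score, plate-corrected, over 3 SD above library mean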
ANO1 activ: mouse TMEM16A channel activation, primary screen; Q8BHY3; HEK293 TMEM16A/YFP-H148Q/I152L, iodide quench fluorescence; stronger effect = lower value; B-score at 10 µM; hit rate 0.3% among 340,000; AID 623877;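 active = fluorescence-ratio B-score plate-corrected deviation score at least 3 library SD below zero, with starting fluorescence score within 5 deviations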;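 note: channel opened by trigger with iodide after compound preincubation; score built on the fluorescence ratio of max minus min over baseline; more negative score means more quench and so TMEM16A activation or potentiation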
Active calls of the source: *.

COc1ccccc1N1CCN(S(=O)(=O)c2cc3[nH]c(=O)c(=O)[nH]c3cc2C)CC1 was read as CHT block inactive, TMEM16A inh inactive, CHT PAM inactive and ANO1 activ inactive.
COc1ccc(CNC(=O)COC(=O)C2CCN(S(=O)(=O)c3ccccc3C(F)(F)F)CC2)cc1 was read as CHT block inactive, TMEM16A inh inactive, CHT PAM inactive and ANO1 activ inactive.
`CCN1CCCC1Cn1cnc2c([nH]c3cccc(Cl)c32)c1=O` (stereo not given) gave CHT block inactive, TMEM16A inh inactive, CHT PAM inactive and ANO1 activ -10.5*.
Screening COc1ccc(NC2CCCN(C(=O)c3ccc4[nH]c(C)c(C)c4c3)C2)cc1OC (stereo not given) returned CHT block inactive, TMEM16A inh inactive, CHT PAM inactive and ANO1 activ inactive.
`C(=N\N=C\c1ccncc1)/c1ccncc1` gave CHT block inactive, TMEM16A inh inactive, CHT PAM inactive and ANO1 activ inactive.
For O=c1c(/C=N/OCc2ccc(Cl)cc2Cl)c[nH]n1-c1cccc(Cl)n1 the results were CHT block inactive, TMEM16A inh 25*, CHT PAM inactive and ANO1 activ inactive.
Screening CC1(c2ccc(OC(F)F)cc2)NC(=O)N(CC(=O)Nc2ccc3[nH]c(=O)[nH]c3c2)C1=O (stereo not given) returned CHT block inactive, TMEM16A inh inactive, CHT PAM inactive and ANO1 activ inactive.
`COc1c(CC=C(C)C)cc(C2CC(=O)c3c(O)cc(O)cc3O2)c(CC=C(C)C)c1O` (stereo not given) gave CHT block inactive, TMEM16A inh 100* and CHT PAM inactive.
For CCCn1ccnc1SC(C)C(=O)Nc1c(C)n(C)n(-c2ccccc2)c1=O (stereo not given) the results were ANO1 activ inactive.
`N/C(=N\OC(=O)COc1ccc(Cl)cc1Br)c1ccncc1` gave ANO1 activ -39.1*.
For CCCN1CCc2c(sc(NC(=S)NC(=O)c3ccccc3)c2C#N)C1 the results were CHT block inactive, TMEM16A inh inactive, CHT PAM inactive and ANO1 activ -5.41*.
`O=C(CN1C(=O)NC2NC(=O)NC21)N/N=C/c1ccc(F)cc1` (stereo not given) gave CHT block inactive, TMEM16A inh inactive, CHT PAM inactive and ANO1 activ -7.52*.
For COc1ccc(-c2csc(NC(=O)c3ccccc3NS(=O)(=O)c3ccc(F)c(F)c3)n2)cc1 the results were CHT block -8.39*, TMEM16A inh 100*, CHT PAM inactive and ANO1 activ inactive.
COc1cccc(NC(=O)Cn2c3ccccc3c3nc4n(c(=O)c32)CCCS4)c1 was read as CHT block inactive, TMEM16A inh inactive, CHT PAM inactive and ANO1 activ -51.9*.
`COc1ccccc1C(=O)Nc1nnc(S(=O)(=O)N2CCC(C)CC2)s1` gave CHT block inactive, TMEM16A inh inactive, CHT PAM inactive and ANO1 activ inactive.
For O=C1OCCC1Sc1nc2ccccc2n1Cc1ccccc1 (stereo not given) the results were CHT block inactive, TMEM16A inh inactive, CHT PAM inactive and ANO1 activ inactive.
Screening COCCNC(=O)COc1ccc(Br)cc1Cl returned CHT block inactive, TMEM16A inh 100*, CHT PAM inactive and ANO1 activ inactive.
CCN(CC)c1ccc(/C=C2\C(=O)N(c3nnc(C)c(=O)[nH]3)N=C2C)cc1 was read as CHT block inactive, TMEM16A inh inactive, CHT PAM inactive and ANO1 activ -5.68*.
For CC1(c2ccc(OC(F)F)cc2)NC(=O)N(CC(=O)Nc2ccccc2)C1=O (stereo not given) the results were CHT block inactive, TMEM16A inh inactive, CHT PAM inactive and ANO1 activ -10.2*.
COc1ccc(CN(C2CCCCC2C)S(=O)(=O)c2ccc(S(=O)(=O)N(C)C)cc2)cc1OC (stereo not given) was read as CHT block inactive, TMEM16A inh inactive, CHT PAM inactive and ANO1 activ -29*.
`O=C(NCc1ccc(F)cc1)C(C(=O)NCc1ccc(F)cc1)c1ncc(C(F)(F)F)cc1Cl` gave CHT block inactive, TMEM16A inh inactive, CHT PAM inactive and ANO1 activ -7.26*.
For Cc1cc(C)cc(NC(=O)CSCc2nc3c(nnn3Cc3ccc(F)cc3)c(=O)[nH]2)c1 the results were CHT block inactive, TMEM16A inh 25*, CHT PAM inactive and ANO1 activ inactive.
CC(C)S(=O)(=O)C1=NSC2=NC(=O)/C(=C\c3ccc(-c4cccc(C(=O)O)c4)o3)C(=N)N21 was read as ANO1 activ inactive.
Cc1nn(-c2ccccc2)c(C)c1C(=O)OCC(=O)NC12CC3CC(CC(C3)C1)C2 was read as CHT block inactive, TMEM16A inh inactive, CHT PAM inactive and ANO1 activ inactive.
O=C1Nc2ccc(S(=O)(=O)N3CCCCCC3)c3cccc1c23 was read as CHT block inactive, TMEM16A inh inactive, CHT PAM inactive and ANO1 activ inactive.
Screening COC(=O)C(Cc1ccccc1)NC(=O)C12CC3CC(CC(C3)C1)C2 (stereo not given) returned CHT block inactive, TMEM16A inh inactive, CHT PAM inactive and ANO1 activ inactive.
COc1ccc(C(=O)Cn2nnc(-c3ccccc3NC(=O)c3ccco3)n2)cc1 was read as CHT block inactive, TMEM16A inh inactive, CHT PAM inactive and ANO1 activ -11*.
For CCn1nc(C)cc1C(=O)N1CCc2c([nH]c3ccccc23)C1c1cc(F)ccc1F (stereo not given) the results were CHT block inactive, TMEM16A inh inactive, CHT PAM inactive and ANO1 activ inactive.
CCCCn1c(N)c(N(CC(C)C)C(=O)c2cccc(S(=O)(=O)N3CCN(C)CC3)c2)c(=O)[nH]c1=O was read as CHT block inactive, TMEM16A inh inactive, CHT PAM inactive and ANO1 activ inactive.
For O=C(Nc1cccc2c1[nH]c1ccccc12)C(F)(F)F the results were CHT block inactive, TMEM16A inh 25*, CHT PAM inactive and ANO1 activ inactive.
CCOC(=O)C1CCN(S(=O)(=O)c2ccccc2)CC1 was read as CHT block inactive, TMEM16A inh inactive, CHT PAM inactive and ANO1 activ inactive.
Screening CC1CCN(CC(=O)Nc2cccc([N+](=O)[O-])c2)CC1 returned CHT block inactive, TMEM16A inh 25*, CHT PAM inactive and ANO1 activ inactive.
Screening O=C1NN(c2ccccc2)C(=O)/C1=C\c1ccccc1OCC(=O)N1CCOCC1 returned CHT block inactive, TMEM16A inh 25*, CHT PAM inactive and ANO1 activ inactive.
CC/C(O)=C(\C#N)c1nnc2n1CCCCC2 was read as CHT block inactive, TMEM16A inh inactive, CHT PAM inactive and ANO1 activ inactive.
COc1cccc(CNn2cnnc2)c1OCc1ccc(F)cc1 was read as CHT block inactive, TMEM16A inh 100*, CHT PAM inactive and ANO1 activ inactive.
For CCOC(=O)c1cnc2c(OC)cccc2c1Oc1ccccc1 the results were CHT block inactive, TMEM16A inh inactive, CHT PAM inactive and ANO1 activ inactive.

Screens deposited in PubChem BioAssay by Johns Hopkins Ion Channel Center.
